# Bioassay records as filed in PubChem.
# Rows were chosen to be rich in hits. Some 4.2% of all compounds tested hit in one or more screens of this group.
# ALOX12 inh – Primary qHTS assay for inhibitors of human arachidonate 12S-lipoxygenase (ALOX12): Round 2. Polyunsaturated fatty acid lipoxygenase ALOX12 (Homo sapiens), P18054. purified 12hLO, xylenol orange hydroperoxide absorbance. Potency, µM (titrated, usually from 108 µM), for inactives: top-dose activity change, negative = inhibition, usual class: inhibitors. actives 1.1% (n = 580,000). AID 1671190, 2021
#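 Hydroperoxide product was detected by ferrous iron/xylenol orange as the 573 to 405 nm absorbance ratio. Arachidonic acid at 40 uM (final) was turned over for 30 min at room temperature by 150 nM human 12hLO, pH 7.0 Hepes buffer, after 15 min compound preincubation.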
# Sfp PPTase inh – qHTS Assay for Inhibitors of Bacillus subtilis Sfp phosphopantetheinyl transferase (PPTase); 4'-phosphopantetheinyl transferase ffp (Bacillus subtilis), Q9F4F7; Biochemical Sfp PPTase activity, qHTS; Potency, µM, for the others: largest response in the series, negative = inhibition, most hits filed as inhibitors; actives 3.5% (n = 310,000);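 further: the enzyme is Sfp with the accession as filed and its product quenches rhodamine fluorescence; 0% = enzyme reaction without inhibitor and -100% = no enzyme wells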
#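 Buffer: 50 mM Hepes-Na pH 7.6, 10 mM MgCl2, 0.01% Nonidet P-40, 0.01% BSA. Enzyme 15 nM, pre-exposed to compound 15 min; substrates then added and fluorescence change tracked over 30 min.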
# PLK1 PBD inh – qHTS for Inhibitors of PLK1-PDB (polo-like kinase 1 - polo-box domain): Primary Screen | Serine/threonine-protein kinase PLK1 (Homo sapiens), P53350 | Plk1 PBD binding of FITC phosphopeptide, fluorescence polarization | Potency, µM, inactives show max response, negative = inhibition, hits mostly inhibitors | actives 2.8% (n = 360,000); further: series mostly up to about 57 µM; nearly all actives have a fitted effect of over 65% in size
# VDR inh – Inhibitors of the vitamin D receptor (VDR): qHTS; AID 504847, 2011; VDR-SRC2-3 peptide fluorescence polarization, 2 h; Vitamin D3 receptor (Homo sapiens), P11473; Potency, µM, for inactives: max response, negative = inhibition, hits mostly inhibitors; actives 0.93% (n = 400,000)
# Target sequence (P11473 whole entry, looked up): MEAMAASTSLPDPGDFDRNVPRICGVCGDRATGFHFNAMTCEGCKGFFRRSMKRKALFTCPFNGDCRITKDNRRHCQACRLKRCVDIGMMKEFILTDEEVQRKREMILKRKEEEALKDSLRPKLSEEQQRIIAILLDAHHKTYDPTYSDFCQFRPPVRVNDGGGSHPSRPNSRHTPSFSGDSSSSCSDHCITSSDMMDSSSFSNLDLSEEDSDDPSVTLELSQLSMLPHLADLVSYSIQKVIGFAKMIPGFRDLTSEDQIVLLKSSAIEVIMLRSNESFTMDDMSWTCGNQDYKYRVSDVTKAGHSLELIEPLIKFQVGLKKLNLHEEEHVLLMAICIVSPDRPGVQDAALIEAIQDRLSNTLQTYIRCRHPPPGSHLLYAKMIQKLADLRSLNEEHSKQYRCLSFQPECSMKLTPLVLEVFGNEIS
#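 Fluorescence polarization assay measuring small-molecule disruption of VDR binding to the coregulator peptide SRC2-3. Compounds were pin-transferred (23 nl) into the reagent mix and incubated 2 h at room temperature before reading.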
# Active calls of the source: *; ? = inconclusive; nt = no result shown; [ ] = dose if it differs, or a comment. The call rests on the fitted dose curve; in most records, active means well fitted curve in the direction sought with a large enough effect; inconclusive means small, poorly fitted or top-dose-only effect, or another doubt; inactive means no such curve, though single readings can be large; an effect the other way counts as inactive or inconclusive. Unless noted, on the % scale 0 is the no-effect control and ±100 the full control effect; potency means the concentration at half of the fitted maximal effect.
SMILES,ALOX12 inh,Sfp PPTase inh,PLK1 PBD inh,VDR inh
CCC(CC)NC(=O)C1CCc2nc(N3CCN(C(=O)C(C)C)CC3)sc2C1 (configuration not stated),35.5µM*,nt,nt,nt
O=C1C=CC(=O)c2c(O)c(N3CCN(CCO)CC3)c(Cl)c(O)c21,?,nt,11.9µM*,8.91µM*
CC1CCCC(NC(=O)CCS(=O)(=O)c2cc3c(cc2Cl)NC(=O)CO3)C1C (configuration not stated),6.1%,28.6%,26.7µM*,-12.8%
CCCOc1ccc(/C=c2\sc3nc(-c4ccco4)nn3c2=O)cc1OCC,?,-18.9%,0.0%,-12.9%
S=c1[nH]nc(-c2ccco2)n1-c1ccccc1Cl,?,-7.3%,-13.1%,-11.8%
CC(C)c1nc2sc3c(SCC(=O)NCc4ccco4)ncnc3c2c2c1CCC2,11.4%,25.1µM*,?,-10.4%
Cc1ccc(CNC(=O)C23CN(Cc4ccccc4)CC2C(c2ccc([N+](=O)[O-])cc2)=NO3)cc1 (configuration not stated),-23.5%,39.8µM*,-6.7%,-7.1%
CCN(CC)C(=O)CN1CCN(c2ncccn2)CC1,-15.6%,89.1µM*,1.1%,15.2%
Cc1ccsc1C(=O)NCc1nnc2ccc(-c3ccc(Cl)cc3)nn12,19.8%,nt,nt,nt
COC(=O)c1c(NC(=S)Nc2ccccc2Cl)sc(C)c1C,nt,?,-16.3%,8.6%
Cc1cc(-c2ccco2)c(C#N)c2nc3ccccc3n12,-12.2%,50.1µM*,-25.9%,-0.8%
N=c1c(S(=O)(=O)c2ccc(Br)cc2)cc2c(=O)n3ccccc3nc2n1C1CCCCC1,-18.5%,1.5%,-2.8%,-10.6%
C[C@@H](O)[C@H]1O[C@]2(C)CCC[C@H]1O2,25.6%,nt,4.3%,-0.4%
COC(=O)C(C(C)=O)C1=C/C(=N\S(=O)(=O)c2ccc(C)cc2)c2ccccc2C1=O (configuration not stated),nt,?,28.2µM*,3.7%
O=C(O)c1ccn2c(C(=O)c3ccc(Cl)cc3)c(-c3ccccc3)cc2c1,66.1%,13.6%,37.7µM*,-5.8%
CCCNC(=O)c1c(C)nn(-c2cccc(C)c2)c1-n1cccc1,-32.9%,nt,nt,-6.6%
Cc1ccc(NCc2nc3ccccc3n2C)cc1,-7.2%,?,-3.1%,-1.5%
O=C(c1cccc(F)c1)N1CCC2(CCN(Cc3ccccc3)CC2)CC1,10.8%[57.4 µM],22.8%,nt,4.4%
OCCCNC(=S)NC1CC2CCC1C2 (configuration not stated),-6.8%,nt,nt,nt
CCc1nnc(NC(=O)CSc2sc3c(O)cc(=O)[nH]c3c2C#N)s1,-22.7%,79.4µM*,29.9µM*,-2.2%
N=C1/C(=C\c2ccc(SCc3ccccc3)o2)C(=O)N=C2SC(CC(=O)N3CCOCC3)=NN12,?,-21.3%,?,-3.1%
COc1ccccc1CNC(=S)Nc1ccc(S(N)(=O)=O)cc1,nt,?,21.2µM*,3.6%
COc1ccc([C@H]2CC(=O)C=C(c3cccc(C(F)(F)F)c3)C2)cc1,-2.0%,nt,26.7µM*,?
Cc1cc(C)c2c(N)c(S(=O)(=O)c3ccccc3)sc2n1,0.0%,89.1µM*,-28.6%,2.6%
Cc1ccc(C(=O)NCCN2C3=NC[C@@H](Cc4ccccc4)N3C[C@H]2Cc2ccc(O)cc2)cc1Br,?,44.7µM*,1.3%,8.8%
SMILES,ALOX12 inh,Sfp PPTase inh,PLK1 PBD inh,VDR inh
CCOC(=O)/C(C#N)=C1\SS/C(=C(/C#N)C(=O)OCC)S1,nt,10µM*,nt,nt
Cn1nccc1C(=O)NCCC1CCN(C(=O)Nc2cc(F)cc(F)c2)CC1,25.9%,nt,nt,nt
COc1cc(-c2nc(S(=O)(=O)c3ccc(C)cc3)c(N3CCOCC3)o2)cc(OC)c1OC,-4.8%,?,-14.4%,79.4µM*
O=C(CSc1ccccc1F)OCC(=O)N1CCN(C(=O)c2ccco2)CC1,-38.7%,nt,-26.5%,7.6%
CC(C(=O)NC1C(=O)N2C(C(=O)O)=C(CSc3nnnn3C)CSC12)n1cc(Cl)cn1 (configuration not stated),7.1%,39.8µM*,-17.4%,-13.0%
O=C(Nc1ccc(C(F)(F)F)cc1)c1cc(S(=O)(=O)N2CCCc3ccccc32)ccc1F,2.8%,nt,nt,-0.1%
O=C1C2C3C=CC(C3)C2C(=O)N1/N=C/c1cn(Cc2ccccc2)c2ccccc12 (configuration not stated),16.9%,-0.9%,-3.3%,-4.5%
O=C(COC(=O)c1ccc2ccccc2n1)NCC(F)(F)F,-24.8%,nt,nt,nt
CC(C(=O)O)N1C(=O)/C(=C/c2cccn2C)SC1=S (configuration not stated),?,56.2µM*,40.9%,-7.3%
Cc1cc2oc(=O)cc(CN3CCCCC3C)c2cc1Cl (configuration not stated),17.8µM*,2.4%,-2.7%,3.0%
CC1CC2=C(NC(=S)NC2c2ccccc2F)/C(=C/c2ccccc2F)C1 (configuration not stated),35.5µM*,?,?,?
O=C(/C=C/c1ccc([N+](=O)[O-])cc1)c1ccc(-c2ccccc2)cc1,-1.7%,nt,nt,nt
O=C(CCc1conc1-c1ccccc1F)NCc1ccc(Cl)cc1,-8.3%,nt,nt,nt
O=c1[nH]cc(NCCc2ccccc2)c(=O)[nH]1,1.8%,5.1%,-10.1%,-3.4%
O=C(O)c1ccccc1-c1ccccc1C(=O)Nc1ccc(-c2nc3cc(Cl)ccc3o2)cc1,44.7µM*,7.4%,21.2µM*,-26.8%
Cc1ccc(-c2nc(CS(=O)CC(=O)NC3CCCCC3)c(C)o2)cc1 (configuration not stated),29.2%,2.6%,-15.7%,0.5%
CCCn1nc(C)cc1CN(C)c1ccc(NC(=O)c2ccc(OC)cc2)cc1C(=O)O,4.47µM*,nt,nt,nt
O=C(COC(=O)c1cccs1)c1ccccc1,0.0%,8.6%,-1.6%,16.6%
O=C1/C(=C/c2ccccc2)CCc2ccccc21,2.5%,nt,nt,nt
COc1ccc(/C=C(\C#N)C(=O)Nc2cccc(C)n2)cc1,-0.7%,-3.5%,1.6%,-18.6%
O=c1[nH][nH]c2c1[C@H](c1ccc(Cl)cc1)O[C@H](C1CC1)C2,-36.1%,nt,11.9µM*,nt
Cc1oc(-c2cccs2)nc1CS(=O)CC(=O)NC1CCCCCC1 (configuration not stated),16.8%,-18.8%,21.2µM*,?
COc1ccc2nc3cc(Cl)ccc3c(Nc3cc(C(C)C)c(O)cc3C)c2c1,?,50.1µM*,7.2%,-13.1%
CCOC(=O)c1c(NC(=O)CSc2n[nH]c(-c3ccco3)n2)sc(C)c1C,?,-9.8%,-5.6%,-1.9%
Cc1cc(C(=O)COC(=O)C(C)NC(N)=O)c(C)n1Cc1ccco1 (configuration not stated),-13.1%,6.7%,-14.5%,-1.5%
Cc1nc(N2CCN(Cc3ccc4c(c3)OCO4)CC2)[nH]c(=O)c1C,-5.7%,9.6%,-0.9%,-13.8%
CCN(CC)C(=N)/C(C#N)=N/Nc1ccc(C)cc1,0.0%,1.2%,3.8%,-6.4%
COCCNc1nc(-c2ccc(NC(=O)C(C)(C)C)cc2)cs1,-72.3%,nt,nt,nt
CN1\C(=C/C=C/C=C/C=[N+](C)C)C(C)(C)c2ccccc21,2.2%,56.2µM*,72.0%,?
